Assay outcomes from PubChem.
LDHA inh = LDHA (human) enzyme inhibition; actives 0.15% (n = 480,000); purified LDHA, NADH/diaphorase-resazurin fluorescence; hits give low values; P00338; activity change, % (values are at about 110 or 230 µM); in the data active = activity change below about -30%; inconclusive = mostly about -25% to -30%;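 also: plate controls were DMSO wells for no effect and wells without enzyme for full effect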
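LDH5 2 nM; NADH 0.06 mM, pyruvate 0.2 mM; 200 mM Tris pH 7.4, EDTA, Tween-20; 5 min RT. Detection: diaphorase 0.133 mg/mL + resazurin 37 µM, fluorescence ex540/em590 at 0 and 20 min; normalized to enzyme-free and DMSO wells.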
12-LOX inh = blocks human arachidonate 12S-lipoxygenase; Potency, µM (doses to about 108 µM), for inactives: top-dose activity change, negative = inhibition, actives largely listed as inhibitors; P18054; AID 1671190; purified 12hLO, xylenol orange hydroperoxide absorbance; actives 1.1% (n = 580,000); active = well fitted inhibition curve with a large enough effect; inconclusive = small, poorly fitted or top-dose-only effect, or another doubt; inactive = no such curve, though single readings can be large or run the other way; also: potency is read from the fitted curve at half-maximal effect; % is scaled to controls: 0 for no effect and ±100 for the full control effect
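Purified human 12hLO at 150 nM in 25 mM Hepes, 0.01% Triton X-100, pH 7.0, preincubated 15 min at room temperature with compound. Reaction started with 40 uM arachidonic acid, 30 min at room temperature. Hydroperoxide measured by Fe-xylenol orange, 573/405 nm absorbance ratio.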
KCNH2 3.1 inh = inhibitors of human KCNH2 3.1 potassium channel isoform | U2OS KCNH2 3.1, thallium flux FluxOr; hits give low values | activity change, % (tested at about 1.8 µM) | actives 0.95% (n = 340,000) | AID 720553;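 active = maximum activity change below -70%; inconclusive = maximum activity change from -70% to -50%; inactive = maximum activity change above -50%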;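 also: thallium influx rate constant from kinetic fluorescence after stimulation buffer; % is scaled to controls: 0 for no effect and ±100 for the full control effect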
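U2OS cells transduced with KCNH2 3.1 mutant virus (1.77 x 10^8 /mL, 4 h), plated overnight at 37 C, loaded 45 min with FluxOr dye plus Red40 quencher. Thallium flux rate constant from kinetic reads after stimulation buffer, normalised to controls.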
Chronic BCR inh = blocks chronic active B-cell receptor signaling | ABC-DLBCL IkBa-CBG/CBR reporter, luminescence ratio, 4 h | actives 0.05% (n = 340,000) | Potency, µM (titrated, usually from 46.1 µM), inactives show at the top dose activity change, negative = inhibition, actives largely listed as inhibitors; active = well fitted inhibition curve with a large enough effect in the signal ratio, with a control signal flat, not every such curve was filed as active; inconclusive = small, poorly fitted or top-dose-only effect, or effect the other way, or a change in a side signal; the % refers to the signal ratio;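 also: potency is read from the fitted curve at half-maximal effect; plate controls were basal doxycycline-induced cells for no effect and cells given 10 µM MG132 for full effect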
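TMD8 ABC-DLBCL cells carrying doxycycline-inducible green luciferase fused to IkappaBalpha plus unfused red luciferase were exposed to compounds (up to 46 uM) for 4 hrs at 37C. Activity came from the overlap-corrected green/red luminescence ratio.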
ClpP mod = qHTS Assay for Activators of ClpP | purified B. subtilis ClpP, FRET peptide cleavage, 20 min | ATP-dependent Clp protease proteolytic subunit (Bacillus subtilis (strain 168)), P80244 | Potency, µM (titrated, usually from 57.5 µM), for the others: top-dose activity change, negative = active | actives 1.9% (n = 340,000); active = well fitted falling curve with a large enough effect; inconclusive = small, poorly fitted or top-dose-only effect; inactive = no such curve, though single readings can be large or run the other way; also: potency is read from the fitted curve at half-maximal effect; the source files actives as falling curves though it sought activators and does not explain the sign; nearly all actives have a fitted effect of over 65% in size
Target sequence (P80244 whole entry, looked up): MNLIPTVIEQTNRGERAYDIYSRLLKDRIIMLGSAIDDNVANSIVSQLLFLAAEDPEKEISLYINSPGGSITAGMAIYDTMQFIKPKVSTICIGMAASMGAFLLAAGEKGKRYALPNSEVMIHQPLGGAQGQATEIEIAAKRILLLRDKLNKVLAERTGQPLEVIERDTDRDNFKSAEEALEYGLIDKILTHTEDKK
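Buffer: 100 mM Tris/HCl pH8, 100 mM KCl, 0.05% low protease BSA, 2.5% glycerol, 0.01% Tween-20. ClpP 10 microg/mL final; 20 min RT; delta FRET normalized to ADEP and DMSO controls.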
hERG WT inh = inhibitors of human wildtype KCNH2 potassium channel. U2OS, BacMam KCNH2, thallium flux FluxOr; hits give low values. actives 0.37% (n = 340,000). AID 720551. activity change, % at 1.84 µM;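 active = maximum activity change below -70%; inconclusive = maximum activity change between -70% and -50%; inactive = maximum activity change above -50%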; also: % is scaled to controls: 0 for no effect and ±100 for the full control effect
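U2OS cells transduced with wild-type KCNH2 virus are loaded with FluxOr dye for 45 min, and thallium flux is measured in kinetic reads before and after stimulation buffer. Rate constants are normalized to DMSO controls.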
The depositor's hits bear a star; i = inactive; ? = inconclusive; / = no result given; [ ] = another dose, or the depositor's remark. Sampled rows, rich in hits. Any-hit rate of the full collection: about 3%.

SMILES | LDHA inh | 12-LOX inh | KCNH2 3.1 inh | Chronic BCR inh | ClpP mod | hERG WT inh
CC(=O)Nc1cccc(-n2cc3c(c2-c2ccccc2Cl)c(=O)n(C)c(=O)n3C)c1 | -2 | -25% | / | / | 28µM* | /
CCCCNCC1C(Oc2ccc(Cl)cc2)C(=O)N1c1ccccc1C (centres undefined) | 0 | ? | -94* | ? | / | 5
CCCCn1c(=O)[nH]c(=O)c2c1nc(CCc1ccccc1)c(=O)n2C | 3 | ? | / | / | / | /
CCOC(=O)c1sc(-c2ccc(F)cc2)cc1NC(=O)Nc1ccccc1OC | -2 | -10% | -2 | -1% | 18µM* | 1
CCOC(=O)C(C(=O)Nc1ccccn1)C1CCCCC1 (centres undefined) | -5 | ? | 5 | 3% | 28µM* | 0
COc1ccc(OC)c(CCNC(=O)C(CCS(C)(=O)=O)N2Cc3ccccc3C2=O)c1 (centres undefined) | -5 | 21% | / | / | / | /
O=C(CCC1N=C2c3ccccc3N=C(SCc3cccc(Cl)c3)N2C1=O)NCc1ccco1 (centres undefined) | -9 | 68% | 0 | 1% | 35µM* | 0
CCOC(=O)C1(CCOc2ccccc2)CCN(Cc2ccc(F)c(OC)c2)CC1 | 0 | -7% | ? | -1% | / | 26
Cc1cc(OC(C)C(=O)Nc2ccc3nsnc3c2)cc(C)c1Cl (centres undefined) | -4 | ? | / | / | / | /
Fc1cc(Br)ccc1NC(=S)NCc1cccs1 | -18 | 25µM* | / | / | / | /
CCc1cccc(NC(=S)Nc2cccc3ccccc23)c1 | 5 | 45µM* | -1 | 4% | 4% | -28
Cc1ccccc1Cn1c(=O)n(CCCC(=O)NCc2ccc3c(c2)OCO3)c(=O)c2ccccc21 | -3 | 1% | / | / | / | /
Cc1cccc(NC(=O)N[C@@H](C)C(=O)O)c1 | -1 | 100% | -2 | 2% | 16µM* | 4
O=S(=O)(O)c1cc(O)c2ccc(Nc3ccccc3)cc2c1 | 39 | 18µM* | -2 | / | / | 1
COc1ccc(/C=N/N=C2/NC(=O)C(CC(=O)O)S2)cc1OCc1ccc(Cl)cc1Cl (centres undefined) | -45* | -28% | 5 | ? | 1% | 6
CCN(CC)c1ccc(-n2cc3c(=O)n(C)c(=O)n(C)c3c2)cc1 | 12 | -18% | 3 | ? | 35µM* | -1
Cc1cc(C)c(-c2cc(C(F)(F)F)no2)c(=O)[nH]1 | -2 | 17% | -21 | 5% | 18µM* | -6
Cc1ccccc1C(=O)c1cccn1CC(=O)O | -9 | 0% | -7 | 12% | -1% | -4
COc1ccc(NC(=O)CCn2c(=O)c3cccn3c3ccccc32)cc1 | -12 | 1% | -1 | -7% | -4% | 10
O=C1CC(/C=C/c2ccccc2)Cc2nc(N3CCCCC3)ncc21 (centres undefined) | 1 | -3% | / | / | / | /
CCOC(=O)C1CCN(c2ncnc3c2[nH]c2cccc(OC)c23)CC1 | 1 | 11% | -12 | -2% | 9% | 5
Clc1ccc(OCCCCN2CCCCC2)cc1 | -20 | / | -14 | -9% | / | 26
CC(C)Cn1c(SCC(=O)c2c(N)n(C)c(=O)n(C)c2=O)nc2ccccc21 | -7 | -12% | -32 | -1% | 0% | -116*
Cc1nn(C)c2sc(C(=O)N3CCN(S(=O)(=O)c4ccc(F)cc4F)CC3)cc12 | 1 | 6% | / | / | / | /
OCC1(CCOc2ccccc2)CCN(Cc2ccc(OC(F)F)cc2)CC1 | -3 | -6% | -111* | -6% | / | -131*
Cc1ccc(C)c(SCC(=O)NCc2ccco2)c1 | -10 | -2% | -4 | 13% | 4% | 9
O=C(c1cccn2c(=O)c3cc(Cl)ccc3nc12)N1CCN(Cc2ccc3c(c2)OCO3)CC1 | 4 | -8% | -83* | 3% | -17% | 8
